{"source": "PubChem BioAssay AID588342", "about": "(National Center for Advancing Translational Sciences (NCATS), 2011)", "note": "In all, about 360,000 compounds went through this assay and about 25,000 (6.9%) were called active. Roughly 9% stayed inconclusive and do not appear here. The call rests on the fitted dose curve; in most records, active means well fitted inhibition curve with a large enough effect; inconclusive means small, poorly fitted or top-dose-only effect; inactive means flat fitted curve, though single readings scatter. The list comes from a sample in which actives are over-represented; it also holds similar structures and randomly drawn compounds. Entries that show only a call come without a potency."}
{"biological_target": "Luciferin 4-monooxygenase (Photinus pyralis) (UniProt P08659)", "sequence (P08659 whole entry, looked up)": "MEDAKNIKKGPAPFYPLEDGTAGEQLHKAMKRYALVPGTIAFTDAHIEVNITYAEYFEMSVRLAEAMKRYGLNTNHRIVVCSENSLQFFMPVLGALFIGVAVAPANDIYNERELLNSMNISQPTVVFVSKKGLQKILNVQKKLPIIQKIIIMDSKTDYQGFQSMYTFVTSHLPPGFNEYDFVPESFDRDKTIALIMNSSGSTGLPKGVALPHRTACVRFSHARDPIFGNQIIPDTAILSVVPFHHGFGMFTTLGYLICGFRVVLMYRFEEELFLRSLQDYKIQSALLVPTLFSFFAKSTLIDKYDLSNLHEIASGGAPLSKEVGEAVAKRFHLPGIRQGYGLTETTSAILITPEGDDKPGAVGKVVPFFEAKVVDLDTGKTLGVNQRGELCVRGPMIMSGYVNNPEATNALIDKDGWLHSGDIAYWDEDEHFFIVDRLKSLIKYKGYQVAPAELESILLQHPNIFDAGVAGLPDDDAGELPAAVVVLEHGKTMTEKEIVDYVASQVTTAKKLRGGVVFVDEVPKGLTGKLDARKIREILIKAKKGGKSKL", "test": "qHTS profiling assay for firefly luciferase inhibitor/activator using purifed enzyme and Km concentrations of substrates (counterscreen for miR-21 project); further: nearly all actives have a fitted effect of over 55% in size", "conditions": "purified FLuc, luminescence inhibition; series mostly up to 57.5 µM", "text": "MLPCN Grant: 1 R21 NS059478-01 (miR-21 grant) Assay Provider: NCGC NCGC Assay Overview: Firefly (Photinus pyralis) luciferase is one of the most commonly used transcriptional reporters for a number of reasons. It is considered one of the more dynamically responsive reporters -that is, responsive to changes in reporter transcription - as it requires no post-translational modifications and is enzymatically active directly after protein synthesis (Wood, 1998). Additionally, the half-life of the luciferase protein is short relative to other reporter-gene products (Wood, 1995). Whereas reporters with long half-lives potentially allow for increased signal due to accumulation of reporter-gene product, once accumulated in the cell, dynamic changes in reporter-gene expression may be difficult to detect(Fan and Wood, 2007; Almond et al., 2004). It has been shown that wild-type P. pyralis luciferase has a half-life of approximately […] hours in mammalian cells (Thompson et al., 1991). Firefly luciferase reporter-gene assays are also generally considered one of the most sensitive assay types (Wood, 1995; Wood, 1998). Although light produced in a bioluminescence reaction is of lower intensity than that produced during fluorescence emission, this is offset by little to no background light inherent to luminescent assays. Thus the luciferase reporter can be expressed at much lower levels than fluorescent proteins while still providing robust signal. # However, it was initially observed, in 1991, by Thompson et al., that compounds that resemble the substrates of firefly luciferase (FLuc) can act as competitive inhibitors of the enzyme, and that these compounds, upon interaction with luciferase in the cell, can actually stabilize the protein and increase its half-life. Accumulated intracellular FLuc protein can be measured as an increase in luminescence signal, upon addition of detection reagents (which contain high concentrations of FLuc substrates) commonly used in high-throughput screening. In cell-based reporter gene assays that use FLuc as the reporter gene to quantitate the potential influence of a given compound against the target biology, this apparent increase in luminescence can mistakenly be interpreted as identification of a compound that is active against the target of interest. This is the case for the miR-21 FLuc reporter gene assay used to identify inhibitors of the miR-21 pathway (PubChem AID 2289) - compounds of interest will inhibit miR-21 biogenesis/expression or activity, and are identified by causing an increase in luminescence, due to increased FLuc translation. However, FLuc inhibitory compounds that stabilize the FLuc protein will give an identical read-out, making it difficult to distinguish compounds that are active against the target from those active against FLuc. Previous profiling work to determine the prevalence of compounds that affect FLuc enzymatic activity (PubChem AID 411) identified that ~3% of the MLSMR library (then at ~72K) inhibited FLuc. […] Since the MLSMR had grown to ~350K compounds, and since it was expected that a significant percentage of compounds found active in the miR-21 FLuc assay would be FLuc inhibitors, the library was screened for activity against FLuc using a biochemical assay of purified FLuc and KM concentrations of FLuc substrates (D-luciferin and ATP).\nNCGC Assay Protocol Summary: Reagents: 50mM Tris acetate, pH 7.5; 10mM Mg acetate; 10uM D-luciferin (Sigma #L9504); 10uM ATP; 0.01% Tween-20; 0.05% BSA; 10nM P. pyralis luciferase (Sigma #L9506) Control compounds used were two known firefly luciferase inhibitors (compounds (2) and (5) in Auld et al., 2010), and DMSO. […]"}
{"smiles": "Cc1cc(C(=O)O)ccc1[N+](=O)[O-]", "Potency": "inactive"}
{"smiles": "Fc1ccc(COc2ccc(-c3nnco3)cc2)cc1", "Potency": "13.5 µM (active)"}
{"smiles": "CC1=C(C(=O)OCC2CCCCC2)C(c2c(F)cccc2Cl)CC(=O)N1", "note": "(stereo not given)", "Potency": "inactive"}
{"smiles": "CCOc1ccc(CNC(=O)C2CCN(c3nnc(-n4cccc4CNc4ccc(C)cc4)s3)CC2)cc1OC", "Potency": "inactive"}
{"smiles": "Cc1ccc(NC(=O)c2cccnc2C(=O)Nc2ccc(C)cc2)cc1", "Potency": "inactive"}
{"smiles": "COc1cc2nc(SCC(=O)Nc3ccccc3F)n3nc(-c4ccccc4)nc3c2cc1OC", "Potency": "inactive"}
{"smiles": "CC(OC(=O)Cc1ccc(F)cc1)C(=O)N1CCc2ccccc21", "note": "(stereo not given)", "Potency": "inactive"}
{"smiles": "CC(=O)Nc1ccc(C(=O)/C=C/c2ccc[nH]2)cc1", "Potency": "8.49 µM (active)"}
{"smiles": "N#Cc1ccccc1Cn1cnc2nc3c(cc2c1=O)CCCC3", "Potency": "inactive"}
{"smiles": "O=C(OCC(=O)N1CCN(C(=O)c2ccco2)CC1)c1ccc(Cl)c(Cl)c1", "Potency": "inactive"}
{"smiles": "Cn1c2cc(B(O)O)sc2c2cnn(Cc3ccccc3F)c(=O)c21", "Potency": "inactive"}
{"smiles": "CCCn1c(=N)c(C(=O)NCc2ccccc2)cc2c(=O)n3cccc(C)c3nc21", "Potency": "inactive"}
{"smiles": "COc1ccc(C(=O)NCc2nnc(SCCOc3ccccc3)n2C)cc1", "Potency": "inactive"}
{"smiles": "N/C(=N\\OC(=O)/C=C/c1ccccc1)c1ccc(Br)cc1", "Potency": "inactive"}
{"smiles": "Cc1c(CCC(=O)O)c(=O)oc2c(C)c(OCc3ccccc3Cl)ccc12", "Potency": "inactive"}
{"smiles": "Cc1cc(C)nc(NS(=O)(=O)c2ccc(NC(=O)c3cc(=O)c4ccc(C)c(C)c4o3)cc2)n1", "Potency": "inactive"}
{"smiles": "O=C(Nc1ccc(NC(=O)c2ccccc2F)cc1)c1ccccc1F", "Potency": "inactive"}
{"smiles": "Cc1ccc2c(c1)N(CC(=O)NCC1CCCO1)C(=O)CO2", "note": "(stereo not given)", "Potency": "inactive"}
{"smiles": "Cc1ccc(S(=O)(=O)N2CCCc3cc(NS(=O)(=O)c4cc(C)ccc4C)ccc32)cc1", "Potency": "inactive"}
{"smiles": "CCOC(=O)C1CCC(CN(Cc2ccc(OC)cc2)S(=O)(=O)c2ccc(F)c(C(=O)Nc3cc(C)ccc3C)c2)CC1", "note": "(stereo not given)", "Potency": "inactive"}
{"smiles": "C/C(=N\\NC(=O)c1nc(C)cc(C)n1)c1ccccc1", "Potency": "12 µM (active)"}
{"smiles": "CC(=O)N1CCN(C(=O)c2cc(-c3ccc(C)o3)nc3ccccc23)CC1", "Potency": "4.78 µM (active)"}
{"smiles": "O=C(Nc1ncccc1O)c1ccc(S(=O)(=O)N2CCCCCC2)cc1", "Potency": "inactive"}
{"smiles": "COC(=O)c1cc(NC(=O)c2cnc(SC)nc2-c2ccccc2)cc(C(=O)OC)c1", "Potency": "inactive"}
{"smiles": "COc1cc(Cl)c(C)cc1Nc1nnc(-n2nc(C)cc2C)c2ccccc12", "Potency": "inactive"}
{"smiles": "Cc1cccc(-c2nc(Nc3ccc(O)cc3)c3ccccc3n2)c1", "Potency": "19 µM (active)"}
{"smiles": "CCCN(CCC)CCNC(=O)Cn1cnc2sc(C)c(S(=O)(=O)N3CCC(C)CC3)c2c1=O", "Potency": "inactive"}
{"smiles": "Cc1cc(N)n2nc(-c3ccc(C(C)(C)C)cc3)cc2n1", "Potency": "0.601 µM (active)"}
{"smiles": "COc1ccc(CCNC(=O)c2cnc(Cl)c(Cl)c2)cc1", "Potency": "inactive"}
{"smiles": "CCCNC(=O)c1ccccc1NC(=O)CSCc1ccc(OC)cc1", "Potency": "inactive"}
{"smiles": "Cn1c(SCC(=O)Nc2ccc(Br)cc2F)nnc1-c1ccco1", "Potency": "inactive"}
{"smiles": "Cc1oc2c(c1C(=O)Nc1ccc(F)c(F)c1)C1=NCCN1C=N2", "Potency": "inactive"}
{"smiles": "Cc1ccc(NC(=O)CCC(=O)N2CCC(c3ccccc3)=N2)cc1S(=O)(=O)N1CCCCC1", "Potency": "inactive"}
{"smiles": "CSCCNC(=O)c1ccc2nc(Cc3ccccc3F)oc2c1", "Potency": "19 µM (active)"}
{"smiles": "O=C(Cn1ncc2c3ccccc3n(Cc3ccccc3)c2c1=O)NC1CCCCCC1", "Potency": "inactive"}
{"smiles": "CCOc1ccc(N(Cc2ccccc2)C(=O)c2nc(SCC)ncc2Cl)cc1", "Potency": "inactive"}
{"smiles": "COc1ccc(/C=C(\\NC(=O)c2ccc(OC)c(OC)c2)C(=O)NCCc2c[nH]c3ccccc23)cc1", "Potency": "inactive"}
{"smiles": "COc1ccc(N2C(=O)CC(Nc3ccc(F)cc3)C2=O)c([N+](=O)[O-])c1", "note": "(stereo not given)", "Potency": "inactive"}
{"smiles": "COc1ccc(CC(=O)Nc2nc(-c3ccc(F)c(F)c3)cs2)cc1OC", "Potency": "inactive"}
{"smiles": "C=Cc1ccc(Cn2c(C(=O)OC)cc3sc(C)cc32)cc1", "Potency": "inactive"}
{"smiles": "COc1ccccc1C(=O)Nn1c(-c2cccs2)nc2ccccc2c1=O", "Potency": "inactive"}
{"smiles": "Cc1ccccc1C(=O)Nc1cc(C)c(O)c(-c2nc3ccccc3o2)c1", "Potency": "inactive"}
{"smiles": "CCC1CCCCN1C(=S)Nc1ccc(S(=O)(=O)Nc2ncccn2)cc1", "note": "(stereo not given)", "Potency": "inactive"}
{"smiles": "Cc1cc(C)nc(Nc2n[nH]c(-c3ccccc3N)n2)n1", "Potency": "0.953 µM (active)"}
{"smiles": "CCCCN(C)S(=O)(=O)c1ccc(C(=O)Nc2sc3c(c2C(N)=O)CC(C)(C)NC3(C)C)cc1", "Potency": "inactive"}
{"smiles": "CCOc1ccc(-n2c(C)nc3c(cnn3-c3ccc(C)cc3)c2=O)cc1", "Potency": "inactive"}
{"smiles": "O=C(O)c1ccccc1CSc1nc2ccccc2s1", "Potency": "19 µM (active)"}
{"smiles": "CCCOC(=O)C1=C(C)NC2=C(C(=O)C(C(=O)OC)C(C)C2)C1c1ccc(N(C)C)cc1", "note": "(stereo not given)", "Potency": "inactive"}
{"smiles": "O=C(c1ccccc1)N1N=C(c2ccccc2O)CC1c1ccc(Br)cc1", "note": "(stereo not given)", "Potency": "inactive"}
{"smiles": "CCOc1ccc(C(=O)Nc2cc(OC)ccc2OC)cc1", "Potency": "19 µM (active)"}
{"smiles": "CCCc1cc(=O)oc2c(C)c(OCC(=O)NCc3ccccn3)ccc12", "Potency": "inactive"}
{"smiles": "Fc1ccc2nc(Nc3nc4c(s3)CCCC4)sc2c1", "Potency": "3.01 µM (active)"}
{"smiles": "COc1cc(OC)cc(C(=O)NCC(=O)N2CCCCCCC2)c1", "Potency": "inactive"}
{"smiles": "O=C(/C=C/c1ccco1)Nc1ccc(Oc2ccccc2)cc1", "Potency": "6.01 µM (active)"}
{"smiles": "Cn1c2ccccc2c(=O)c2c(=O)n(Cc3ccco3)c(COc3ccccc3)nc21", "Potency": "inactive"}
{"smiles": "Brc1cccc(-c2nnc3n2CCC3)c1", "Potency": "inactive"}
{"smiles": "COc1ccc(C)cc1NC(=O)Nc1ccccc1SC", "Potency": "inactive"}
{"smiles": "O=C(Nc1ccc(Oc2ccccc2)cc1)c1ccco1", "Potency": "5.36 µM (active)"}
{"smiles": "COc1cccc(/C=C2\\C=C(c3ccc(C)cc3)OC2=O)c1OC(C)=O", "Potency": "15.1 µM (active)"}
{"smiles": "CCCSc1nc2[nH]ncc2c(=O)[nH]1", "Potency": "inactive"}
{"smiles": "COc1ccccc1NC(=O)/C=C/C(N)=O", "Potency": "inactive"}
{"smiles": "Cn1c(SCc2nc3ccccc3s2)nnc1-c1ccc2c(c1)OCO2", "Potency": "inactive"}
{"smiles": "Cc1ccc(N(NC(=O)C(C)(C)O)C(=O)c2ccccc2)cc1C", "Potency": "inactive"}
{"smiles": "CCOC(=O)C(Cc1ccccc1)NC(=O)CCC(=O)c1ccc(OC)cc1", "note": "(stereo not given)", "Potency": "inactive"}
{"smiles": "COc1cccc(NC(=O)CN(C)CC(=O)Nc2ccc3c(c2)CCC3)c1", "Potency": "inactive"}
